Data published in PubChem BioAssay AID1159580 (chemical genetic matrix, 2015).
Screen size: about 5,500 compounds; about 2,000 (36%) were called active. Roughly 18% stayed inconclusive and do not appear here. No stated cut-off is given here; in the data, active means normalized growth mostly below about 0.91 (no sharp cut-off); inconclusive means no clear call, values can overlap the other calls; inactive means mostly above about 0.92. Some of the results follow.

Assay: chemical genetic growth profiling, strain panel (AID 1159580);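 further: tested at 20 µM; growth read once vehicle control cultures reached saturation at 30 °C; 1 = growth at the plate median or of vehicle wells; lower values mean less growth of the strain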
Conditions: S. cerevisiae deletion strains, growth OD
[1] = locus YDL101C, strain DUN1, active compounds read low
[2] = locus YHR030C, strain SLT2, active compounds read low

Measured: normalized growth

Cc1onc(-c2ccc(Cl)cc2)c1-c1ccnn1C(=O)NC(C)C
active: locus YGR078C, strain PAC10, active compounds read low 0.92 | locus YHR087W, strain rtc3, active compounds read low 0.906 | locus YJR075W, strain HOC1, active compounds read low 0.73 | locus YKL190W, strain CNB1, active compounds read low 0.906 | locus YLR058C, strain SHM2 (second series), active compounds read low 0.92 | locus YLR085C, strain ARP6, active compounds read low 0.591 | locus YMR219W, strain ESC1, active compounds read low 0.933 | locus YNL298W, strain CLA4 (second series), active compounds read low 0.836 | locus YNL322C, strain KRE1, active compounds read low 0.921 | locus YNR030W, strain Alg12, active compounds read low 0.804 | locus YPL241C, strain CIN2, active compounds read low 0.789
inactive: locus YAL013W, strain DEP1, active compounds read low 0.966 | locus YBR229C, strain ROT2, active compounds read low 0.932 | locus YCL061C, strain MRC1, active compounds read low 0.963 | [1] 0.974 | locus YDR150W, strain NUM1, active compounds read low 0.96 | locus YEL061C, strain CIN8, active compounds read low 0.94 | [2] 0.918 | locus YJR043C, strain POL32, active compounds read low 0.949 | locus YLR039C, strain RIC1, active compounds read low 0.989 | locus YLR262C, strain YPT6, active compounds read low 1.02 | locus YML094W, strain GIM5, active compounds read low 0.964 | locus YMR263W, strain SAP30, active compounds read low 0.951 | locus YNL153C, strain GIM3, active compounds read low 0.964 | locus YPL055C, strain LGE1, active compounds read low 0.835 | locus YPR135W, strain CTF4, active compounds read low 0.71

Cc1ccc(NNC(=O)c2cccs2)cc1Cl
inactive: locus YAR019C, strain CDC15, active compounds read low 0.969 | locus YBL105C, strain PKC1, active compounds read low 0.969 | locus YBR135W, strain CKS1, active compounds read low 0.971 | locus YBR136W, strain MEC1, active compounds read low 0.974 | locus YBR160W, strain CDC28, active compounds read low 0.957 | locus YDL017W, strain CDC7, active compounds read low 0.979 | locus YDL028C, strain MPS1, active compounds read low 0.972 | [1] 0.968 | locus YDL108W, strain KIN28, active compounds read low 0.967 | locus YDL132W, strain cdc53, active compounds read low 0.975 | locus YDL214C, strain PRR2, active compounds read low 0.964 | locus YDR052C, strain DBF4, active compounds read low 0.976 | locus YDR054C, strain cdc34, active compounds read low 0.966 | locus YDR226W, strain ADK1, active compounds read low 0.96 | locus YDR477W, strain SNF1, active compounds read low 0.974 | locus YER123W, strain YCK3, active compounds read low 0.897 | locus YER133W, strain GLC7, active compounds read low 0.966 | locus YFL009W, strain cdc4, active compounds read low 0.976 | locus YFL029C, strain CAK1, active compounds read low 0.966 | locus YFR003C, strain YPI1, active compounds read low 0.976 | locus YFR019W, strain FAB1, active compounds read low 0.958 | locus YFR028C, strain CDC14, active compounds read low 0.964 | locus YGR040W, strain KSS1, active compounds read low 0.963 | locus YGR052W, strain FMP48, active compounds read low 1.01 | locus YGR092W, strain DBF2, active compounds read low 0.824 | [2] 0.943 | locus YHR079C, strain IRE1, active compounds read low 0.97 | locus YHR082C, strain KSP1, active compounds read low 1.03 | locus YHR205W, strain SCH9, active compounds read low 0.964 | locus YIL147C, strain SLN1, active compounds read low 0.98 | locus YJL095W, strain BCK1, active compounds read low 0.984 | locus YJL128C, strain PBS2, active compounds read low 0.963 | locus YJL157C, strain FAR1, active compounds read low 0.952 | locus YJR016C, strain ILV3, active compounds read low 0.975 | locus YJR066W, strain TOR1 (second series), active compounds read low 0.925 | locus YJR066W, strain TOR1, active compounds read low 1.03 | locus YKL048C, strain ELM1, active compounds read low 0.945 | locus YKL067W, strain YNK1, active compounds read low 0.953 | locus YKL101W, strain HSL1, active compounds read low 0.963 | locus YKL193C, strain SDS22, active compounds read low 0.968 | locus YKL203C, strain TOR2, active compounds read low 1.03 | locus YLR113W, strain HOG1, active compounds read low 0.876 | locus YLR133W, strain CKI1, active compounds read low 0.968 | locus YLR403W, strain SFP1, active compounds read low 0.929 | locus YML070W, strain DAK1, active compounds read low 0.918 | locus YMR001C, strain CDC5, active compounds read low 0.979 | locus YMR205C, strain PFK2 (second series), active compounds read low 0.961 | locus YMR277W, strain FCP1, active compounds read low 0.974 | locus YNL006W, strain LST8, active compounds read low 0.975 | locus YNL020C, strain ARK1, active compounds read low 0.963 | locus YNL161W, strain CBK1, active compounds read low 0.966 | locus YNL183C, strain NPR1, active compounds read low 0.979 | locus YNL207W, strain RIO2, active compounds read low 0.976 | locus YNL222W, strain SSU72, active compounds read low 0.961 | locus YNL307C, strain MCK1 (second series), active compounds read low 0.922 | locus YOL078W, strain AVO1, active compounds read low 0.972 | locus YOL136C, strain PFK27, active compounds read low 0.943 | locus YOR061W, strain CKA2, active compounds read low 0.894 | locus YOR119C, strain RIO1, active compounds read low 1.02 | locus YOR231W, strain MKK1, active compounds read low 0.914 | locus YOR329C, strain SCD5, active compounds read low 0.978 | locus YPL031C, strain PHO85, active compounds read low 0.964 | locus YPL153C, strain RAD53, active compounds read low 0.949 | locus YPL204W, strain HRR25, active compounds read low 0.959 | locus YPL209C, strain IPL1, active compounds read low 0.967 | locus YPL256C, strain CLN2, active compounds read low 0.948 | locus YPR025C, strain CCL1, active compounds read low 0.969 | locus YPR106W, strain ISR1, active compounds read low 0.973 | locus YPR111W, strain DBF20, active compounds read low 0.962 | strain NNK1, active compounds read low 0.991 | strain TSCII, active compounds read low 0.972
